SNCA expr inh: Primary qHTS assay for inhibitors of alpha-synuclein gene (SNCA) expression; HEK-293 SNCA-luciferase knock-in, luminescence, 24 h; Potency, µM (titrated, usually from 57.2 µM), for inactives: top-dose activity change, negative = inhibition, most hits filed as inhibitors; actives 0.17% (n = 140,000);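 further: potency means the concentration at half of the fitted maximal effect; plate controls were DMSO cells for no effect and cell-free wells for full effect; nearly all actives have a fitted effect of over 45% in size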
HEK293 tox: Cytotoxic Profiling in HEK 293 Cell Line of Diverse Libraries Using Quantitative High-Throughput Screening; HEK 293 viability, ATP luminescence (CellTiter-Glo), 48-72 h; Potency, µM (top dose mostly 115 µM), inactives show at the top dose activity change, negative = cytotoxicity, hits mostly inhibitors; actives 6.6% (n = 94,000); AID 1345083, 2018; further: potency means the concentration at half of the fitted maximal effect; nearly all actives have a fitted effect of over 60% in size
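Viability of HEK 293 cells, plated at 250 cells/well, was judged by cellular ATP after compound treatment for 48 or 72 hr. Luminescence was imaged 10 min after CellTiter-Glo addition at room temperature.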
FLuc inh: Firefly luciferase inhibition profiling of diverse chemical library using quantitative high-throughput screening. purified P. pyralis luciferase, luminescence, biochemical. actives 2.5% (n = 76,000). Potency, µM (top dose mostly 115 µM), usual class: inhibitors; further: potency means the concentration at half of the fitted maximal effect; nearly all actives have a fitted effect of over 65% in size
Target sequence (P08659 whole entry, looked up): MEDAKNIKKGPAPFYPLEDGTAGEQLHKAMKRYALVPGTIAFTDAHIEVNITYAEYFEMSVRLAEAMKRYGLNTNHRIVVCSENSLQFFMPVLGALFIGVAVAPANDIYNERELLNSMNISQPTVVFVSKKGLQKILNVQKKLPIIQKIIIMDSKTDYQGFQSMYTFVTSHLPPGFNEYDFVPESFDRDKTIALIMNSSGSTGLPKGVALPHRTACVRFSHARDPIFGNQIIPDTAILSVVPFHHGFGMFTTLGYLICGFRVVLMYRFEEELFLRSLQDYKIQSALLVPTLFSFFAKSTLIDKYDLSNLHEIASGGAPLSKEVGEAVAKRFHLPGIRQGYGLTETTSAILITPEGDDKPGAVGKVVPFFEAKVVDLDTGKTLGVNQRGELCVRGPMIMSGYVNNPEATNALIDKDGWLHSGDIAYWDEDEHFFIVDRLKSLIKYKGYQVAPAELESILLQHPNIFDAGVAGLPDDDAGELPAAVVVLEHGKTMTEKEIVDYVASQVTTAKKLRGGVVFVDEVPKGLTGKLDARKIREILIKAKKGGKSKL
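Inhibitors were tested against purified firefly luciferase in a biochemical, low-substrate format (both substrates at 10uM) and luminescence measured with a CCD imager.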
SNCA viab count: GF-AFC viability counterscreen for inhibitors of alpha-synuclein gene (SNCA) expression; HEK-293-SNCA-luc viability, GF-AFC fluorescence, 24 h; Potency, µM (top dose mostly 57.1 µM), for the others: top-dose activity change, negative = cytotoxicity, hits mostly cytotoxic; actives 0.12% (n = 150,000); AID 1671193, 2021;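 further: potency means the concentration at half of the fitted maximal effect; 0% = DMSO-treated cells and -100% = medium-only wells without cells; nearly all actives have a fitted effect of over 30% in size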
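Cytotoxicity counterscreen: after 24 h compound treatment of genome-edited SNCA-luciferase HEK-293 cells, live-cell protease substrate GF-AFC read by fluorescence after 30 min; activity scaled between DMSO (0%) and medium-only (-100%), curves Hill-fitted.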
IP6K1 inh: Primary qHTS assay for small molecule inhibitors of Inositol hexaphosphate kinase 1 (IP6K1). Inositol hexakisphosphate kinase 1 (Homo sapiens), Q92551. IP6K1 kinase, ADP-Glo luminescence, 2 h; stronger effect = lower value. activity change, % (series mostly up to about 58 µM). actives 0.81% (n = 140,000). AID 1645851, 2021; in the data active means activity change below about -25%
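ADP-Glo luminescence measures ADP made by human IP6K1 during a 2 h RT reaction with ATP/IP6 (mix at 1.3 mM/130 uM); top library doses 57.5 and 19.1 uM final.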
3T3 cytotox: Cytotoxic Profiling in NIH 3T3 Cell Line of Diverse Libraries Using Quantitative High-Throughput Screening | NIH 3T3 viability, CellTiter-Glo ATP luminescence, 48-72 h | Potency, µM (top dose mostly 96.7 µM), without a hit: at the highest dose activity change, negative = cytotoxicity, usual class: inhibitors | actives 4.3% (n = 94,000) | AID 1345082, 2018; further: potency means the concentration at half of the fitted maximal effect; nearly all actives have a fitted effect of over 55% in size
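Cytotoxicity is measured as loss of cellular ATP: NIH 3T3 cells (400/well) are exposed to compound for 48 or 72 hr at 37 °C, then CellTiter-Glo luminescence is imaged after 10 min at room temperature.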
Numbers without * were called inactive; i = inactive; ? = inconclusive; . = no result shown; [ ] = another dose, or the depositor's remark. Rows were chosen to be rich in hits. Some 7.3% of all compounds tested hit in one or more screens of this group. Unless noted, the call rests on the fitted dose curve; in most records, active means well fitted curve in the direction sought with a large enough effect; inconclusive means small, poorly fitted or top-dose-only effect, or another doubt; inactive means no such curve, though single readings can be large; an effect the other way counts as inactive or inconclusive. Unless noted, on the % scale 0 is the no-effect control and ±100 the full control effect.

SMILES	SNCA expr inh	HEK293 tox	FLuc inh	SNCA viab count	IP6K1 inh	3T3 cytotox
O=C(NCCc1ccccc1)C1CCN(c2cn[nH]c(=O)c2)C1 (configuration not stated)	38%	-18%	i	0%	-1	-14%
Fc1ccc(-c2cnc3n2C[C@H](CNCc2ccccc2Cl)OC3)cc1	-2%[87.6 µM]	79µM*	i	-8%[87.6 µM]	-3	?
COc1ccc(C2=NOC3(CCN([S+](=O)([O-])c4c(C)noc4C)C3)C2)cc1 (configuration not stated)	0%	?	i	4%	4	?
Cc1ccc2c(ccn2CCNC(=O)Cn2nc3c(cc2=O)CCCCC3)c1	-14%	i	i	-7%	3	-7%
Cc1noc(C)c1-c1cc2cc(CO)oc2c(-c2cccc(OC(C)C)c2)n1	0%[87.6 µM]	89µM*	i	-13%[87.6 µM]	-17	?
COCCn1cnc2ccc(-c3ccccc3)nc2c1=O	36%[87.6 µM]	3%[230 µM]	?	8%[87.6 µM]	-6	?
COc1ccc(CNC(=O)C2CCCN2Cc2cccc(-c3ccc(C)c(Cl)c3)c2)cc1 (configuration not stated)	.	35µM*	.	.	16	32µM*
COc1ccc(C(=O)N2CCC3(CC2)OC(=O)N(Cc2ccc(O)cc2)C3(C)c2ccccc2)cn1 (configuration not stated)	3%	?	i	1%	4	?
CCOc1ccccc1C(=O)N1CCN(C(=O)c2nnn3c2COC(c2ccccc2)C3)CC1 (configuration not stated)	4%	?	i	-2%	-5	-18%
O=S(=O)(Cc1ccccc1)N1CCC(F)(c2nc(-c3ccncc3)no2)CC1	21%	?	.	?	5	?
CC1(COc2ccccc2)COc2ccc(C(=O)Nc3ccccc3)cc2N1 (configuration not stated)	82%[87.6 µM]	71µM*	i	-6%[87.6 µM]	16	?
CN1CCCCCC(O)c2cc(C(=O)N3CCc4ccccc43)ccc21 (configuration not stated)	17%	?	?	3%	-5	35µM*
Cc1ccc(C)c(C(=O)N2CCN(c3cc(-c4ccc(Cl)cc4)[nH]n3)CC2)c1	?	25µM*	i	?	4	?
O=C(CCS(=O)(=O)c1nc(-c2cccs2)cc(C(F)(F)F)n1)Nc1ccc(OC(F)(F)F)cc1	2%	.	.	-1%	-58*	.
CC1=C[C@@H](CC#N)[C@H](C(C)C)C[C@H]1CC(=O)N1CCC(C)CC1	-43%[87.6 µM]	71µM*	i	?	14	?
CCN1C(=O)Cc2cc(C(=O)NCc3c(C)cc(C)cc3C)ccc21	-28%	40µM*	i	-6%	-6	?
O=C(c1ccncc1)N1CCCN(CCn2nc3n(c2=O)CCCC3)CC1	.	-7%	.	.	13	-5%
Cc1cccnc1CN(C)c1ccc(C(=O)NCc2noc(C(C)C)n2)cn1	-19%	?	i	-14%	6	?
COc1ccc2nc([C@H]3CCN(CCCc4ccccc4)C3)[nH]c2c1	26%[87.6 µM]	63µM*	71µM*	-21%[87.6 µM]	-10	?
CCN1c2cc(C(=O)Nc3ccc(C(N)=O)cc3)ccc2C(=O)N2CCCCC21 (configuration not stated)	-27%	?	i	13%[12.5 µM]	-2	32µM*
Cn1cccc1CN1CCC2(CC1)CC(=O)N(c1ccccc1)c1ccccc1O2	?	22µM*	i	-27%	3	40µM*
CC1(c2ccccc2)N(Cc2ccc(O)cc2)C(=O)OC12CCN(C(=O)c1cccnc1)CC2 (configuration not stated)	11%	i	i	5%	-3	32µM*
CC(C)Oc1ccc(CN2CCc3n[nH]c(=O)n3CC2)cc1	-19%	6%	i	-3%	0	-13%
CN1c2cc(C(=O)Nc3ccc(F)cc3)ccc2C(=O)N2CCCCCC21 (configuration not stated)	208%	?	25µM*	19%[12.5 µM]	-3	?
Cc1noc(C)c1-c1cnc(NC(=O)c2ccc(Cl)cc2)c2c1CCO2	14%[87.6 µM]	-24%[172 µM]	i	3%[87.6 µM]	-5	89µM*
SMILES	SNCA expr inh	HEK293 tox	FLuc inh	SNCA viab count	IP6K1 inh	3T3 cytotox
COc1ccc(-c2noc([C@@H]3CCCN3C(=O)c3cc(Cl)ccc3OC)n2)cc1	-6%	25µM*	i	?	9	?
O=C(C1CC1)N1CCC2(CC1)CC(Cc1nc(-c3ccncc3)no1)CCO2 (configuration not stated)	30%	45µM*	i	0%	4	?
Cc1ccc2nc(C3CCN(Cc4cccc(-c5cccnc5)c4)CC3)[nH]c(=O)c2c1	12%	?	i	-3%	-2	-33%
Cc1nn(-c2ccc(F)cc2)c(Oc2ccccc2F)c1CCC(=O)NCC1CC1	-16%	50µM*	i	-5%	0	?
O=C1c2c(nc(CNCc3cccc(Cl)c3)n2Cc2ccccc2)NCCN1CCOc1ccccc1	5%	?	i	4%	-5	?
CC(Cc1ccc2c(c1)OCO2)CN1CCC(CO)(CN2CCCC2)CC1 (configuration not stated)	10%	?	i	4%	10	40µM*
COc1cccc(CC2(CO)CCCN(c3ccc(-c4nccn4C)nn3)C2)c1 (configuration not stated)	-13%	20µM*	i	?	5	?
CC(C)NC(=O)NC[C@H]1OC[C@@H](NCc2cccc(C#N)c2)[C@@H]1O	6%[87.6 µM]	-18%[172 µM]	i	-5%[87.6 µM]	7	-14%[138 µM]
CCOC(=O)[C@H]1CN(C(=O)Cc2ccc(OC)cc2)[C@]2(C)C(=O)N(CC(=O)N(C)C)c3ccccc3[C@H]12	.	-13%	.	.	-10	?
COc1ccccc1-c1ccc2ncc(Nc3ccnc(N4CCOCC4)c3)n2n1	39%[87.6 µM]	?	i	-1%[87.6 µM]	13	?
O=C(Cc1ccccc1)NC[C@H]1Cn2c(-c3ccc4c(c3)OCO4)cnc2CO1	-8%[87.6 µM]	?	i	-6%[87.6 µM]	3	-23%[174 µM]
CCN1c2cc(C(=O)Nc3cccc(C(F)(F)F)c3)ccc2C(=O)N2CCCCCC21 (configuration not stated)	?	13µM*	i	21%[12.5 µM]	-4	?
CC1=C[C@@H](CNC(=O)CCC(=O)O)[C@H](C(C)C)C[C@H]1Cc1nc2ccc(C)cc2[nH]1	-4%[87.6 µM]	0%[172 µM]	i	-4%[87.6 µM]	-5	-2%[174 µM]
CC(C)(C)C(=O)N1CCC2(CC1)C(=O)N(CC(=O)Nc1cccc(Cl)c1)CN2c1ccccc1	-11%	35µM*	i	-16%	21	32µM*

Compound activity deposited in PubChem BioAssay by National Center for Advancing Translational Sciences (NCATS).
